# Reference: PubChem BioAssay AID1159580 (chemical genetic matrix, 2015)
# Hit rate of the full screen: of about 5,500 compounds, about 2,000 (36%) were called active. Roughly 18% stayed inconclusive and do not appear here. Some of the results follow. Unmarked numbers belong to inactive results. Rule as the data show it: active = normalized growth mostly below about 0.91 (no sharp cut-off); inconclusive = no clear call, values can overlap the other calls; inactive = mostly above about 0.92.
# Experiment: chemical genetic growth profiling, strain panel (AID 1159580);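 also: tested at 20 µM; growth read once vehicle control cultures reached saturation at 30 °C; 1 = growth at the plate median or of vehicle wells; lower values mean less growth of the strain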
# Conditions: growth OD
compound,measurement,setting,value
ClC1=C(Cl)C2(Cl)C3C4C=CC(C4)C3C1(Cl)C2(Cl)Cl (configuration not stated),normalized growth,"S. cerevisiae deletion strains, locus YJR075W, strain HOC1, stronger effect = lower value",1.01
same,normalized growth,"S. cerevisiae deletion strains, locus YKL009W, strain mrt4, stronger effect = lower value",0.953
same,normalized growth,"S. cerevisiae deletion strains, locus YKL068W, stronger effect = lower value",0.996
same,normalized growth,"S. cerevisiae deletion strains, locus YKL085W, strain MDH1 (second series), stronger effect = lower value",0.996
same,normalized growth,"S. cerevisiae deletion strains, locus YKL085W, strain MDH1, stronger effect = lower value",0.996
same,normalized growth,"S. cerevisiae deletion strains, locus YKL160W, strain elf1, stronger effect = lower value",0.998
same,normalized growth,"S. cerevisiae deletion strains, locus YKL190W, strain CNB1, stronger effect = lower value",1
same,normalized growth,"S. cerevisiae deletion strains, locus YKR001C, strain vps1, stronger effect = lower value",0.998
same,normalized growth,"S. cerevisiae deletion strains, locus YKR026C, strain gcn3, stronger effect = lower value",0.997
same,normalized growth,"S. cerevisiae deletion strains, locus YKR091W, strain srl3, stronger effect = lower value",0.996
same,normalized growth,"S. cerevisiae deletion strains, locus YLL001W, strain dnm1, stronger effect = lower value",0.998
same,normalized growth,"S. cerevisiae deletion strains, locus YLL026W, stronger effect = lower value",1
same,normalized growth,"S. cerevisiae deletion strains, locus YLL041C, strain sdh2, stronger effect = lower value",0.994
same,normalized growth,"S. cerevisiae deletion strains, locus YLR027C, strain aat2, stronger effect = lower value",1.01
same,normalized growth,"S. cerevisiae deletion strains, locus YLR039C, strain RIC1, stronger effect = lower value",0.942
same,normalized growth,"S. cerevisiae deletion strains, locus YLR058C, strain SHM2, stronger effect = lower value",0.991
same,normalized growth,"S. cerevisiae deletion strains, locus YLR102C, strain apc9, stronger effect = lower value",1
same,normalized growth,"S. cerevisiae deletion strains, locus YLR113W, strain HOG1, stronger effect = lower value",0.892
same,normalized growth,"S. cerevisiae deletion strains, locus YLR221C, strain rsa3, stronger effect = lower value",0.985
same,normalized growth,"S. cerevisiae deletion strains, locus YLR258W, strain gsy2, stronger effect = lower value",0.997
same,normalized growth,"S. cerevisiae deletion strains, locus YLR262C, strain YPT6 (second series), stronger effect = lower value",0.94
same,normalized growth,"S. cerevisiae deletion strains, locus YLR262C, strain YPT6, stronger effect = lower value",0.859
same,normalized growth,"S. cerevisiae deletion strains, locus YLR268W, strain sec22, stronger effect = lower value",0.98
same,normalized growth,"S. cerevisiae deletion strains, locus YLR320W, strain mms22, stronger effect = lower value",0.994
same,normalized growth,"S. cerevisiae deletion strains, locus YLR330W, strain CHS5, stronger effect = lower value",1
same,normalized growth,"S. cerevisiae deletion strains, locus YLR342W, strain FKS1 (second series), stronger effect = lower value",0.916
same,normalized growth,"S. cerevisiae deletion strains, locus YLR342W, strain FKS1, stronger effect = lower value",0.995
same,normalized growth,"S. cerevisiae deletion strains, locus YLR357W, strain rsc2, stronger effect = lower value",1.02
same,normalized growth,"S. cerevisiae deletion strains, locus YLR370C, strain arc18, stronger effect = lower value",0.997
same,normalized growth,"S. cerevisiae deletion strains, locus YLR371W, strain rom2, stronger effect = lower value",0.981
same,normalized growth,"S. cerevisiae deletion strains, locus YLR384C, strain iki3, stronger effect = lower value",0.988
same,normalized growth,"S. cerevisiae deletion strains, locus YLR418C, strain cdc73, stronger effect = lower value",0.894
same,normalized growth,"S. cerevisiae deletion strains, locus YML016C, strain PPZ1, stronger effect = lower value",0.998
same,normalized growth,"S. cerevisiae deletion strains, locus YML032C, strain rad52, stronger effect = lower value",0.976
same,normalized growth,"S. cerevisiae deletion strains, locus YML120C, strain ndi1, stronger effect = lower value",1
same,normalized growth,"S. cerevisiae deletion strains, locus YML124C, strain tub3, stronger effect = lower value",0.984
same,normalized growth,"S. cerevisiae deletion strains, locus YMR058W, strain fet3, stronger effect = lower value",0.999
same,normalized growth,"S. cerevisiae deletion strains, locus YMR078C, strain ctf18, stronger effect = lower value",0.979
same,normalized growth,"S. cerevisiae deletion strains, locus YMR125W, strain sto1, stronger effect = lower value",1
same,normalized growth,"S. cerevisiae deletion strains, locus YMR129W, stronger effect = lower value",0.998
same,normalized growth,"S. cerevisiae deletion strains, locus YMR205C, strain PFK2, stronger effect = lower value",0.99
same,normalized growth,"S. cerevisiae deletion strains, locus YMR223W, strain ubp8, stronger effect = lower value",0.949
same,normalized growth,"S. cerevisiae deletion strains, locus YMR231W, strain pep5, stronger effect = lower value",0.982
same,normalized growth,"S. cerevisiae deletion strains, locus YMR263W, strain SAP30, stronger effect = lower value",0.999
same,normalized growth,"S. cerevisiae deletion strains, locus YMR307W, strain GAS1, stronger effect = lower value",1.07
same,normalized growth,"S. cerevisiae deletion strains, locus YNL067W, strain RPL9B, stronger effect = lower value",1
same,normalized growth,"S. cerevisiae deletion strains, locus YNL071W, strain lat1, stronger effect = lower value",1.01
same,normalized growth,"S. cerevisiae deletion strains, locus YNL128W, strain TEP1, stronger effect = lower value",0.992
same,normalized growth,"S. cerevisiae deletion strains, locus YNL153C, strain GIM3, stronger effect = lower value",1.01
same,normalized growth,"S. cerevisiae deletion strains, locus YNL183C, strain NPR1, stronger effect = lower value",0.951
same,normalized growth,"S. cerevisiae deletion strains, locus YNL209W, strain ssb2, stronger effect = lower value",0.997
same,normalized growth,"S. cerevisiae deletion strains, locus YNL233W, strain BNI4, stronger effect = lower value",0.986
same,normalized growth,"S. cerevisiae deletion strains, locus YNL248C, strain rpa49, stronger effect = lower value",1.01
same,normalized growth,"S. cerevisiae deletion strains, locus YNL250W, strain rad50, stronger effect = lower value",0.99
same,normalized growth,"S. cerevisiae deletion strains, locus YNL271C, strain bni1, stronger effect = lower value",0.99
same,normalized growth,"S. cerevisiae deletion strains, locus YNL298W, strain CLA4, stronger effect = lower value",0.981
same,normalized growth,"S. cerevisiae deletion strains, locus YNL307C, strain MCK1, stronger effect = lower value",0.48 (active)
same,normalized growth,"S. cerevisiae deletion strains, locus YNL322C, strain KRE1 (second series), stronger effect = lower value",0.97
same,normalized growth,"S. cerevisiae deletion strains, locus YNL322C, strain KRE1, stronger effect = lower value",1
same,normalized growth,"S. cerevisiae deletion strains, locus YNR049C, strain mso1, stronger effect = lower value",0.995
same,normalized growth,"S. cerevisiae deletion strains, locus YNR052C, strain pop2, stronger effect = lower value",0.979
same,normalized growth,"S. cerevisiae deletion strains, locus YOL006C, strain TOP1, stronger effect = lower value",0.969
same,normalized growth,"S. cerevisiae deletion strains, locus YOL012C, strain htz1",1.09
same,normalized growth,"S. cerevisiae deletion strains, locus YOL147C, strain pex11, stronger effect = lower value",0.996
same,normalized growth,"S. cerevisiae deletion strains, locus YOR001W, strain rrp6, stronger effect = lower value",0.993
same,normalized growth,"S. cerevisiae deletion strains, locus YOR061W, strain CKA2, stronger effect = lower value",1
same,normalized growth,"S. cerevisiae deletion strains, locus YOR069W, strain VPS5, stronger effect = lower value",0.996
same,normalized growth,"S. cerevisiae deletion strains, locus YOR070C, strain gyp1, stronger effect = lower value",0.982
same,normalized growth,"S. cerevisiae deletion strains, locus YOR080W, strain dia2, stronger effect = lower value",0.989
same,normalized growth,"S. cerevisiae deletion strains, locus YOR083W, strain WHI5, stronger effect = lower value",0.991
same,normalized growth,"S. cerevisiae deletion strains, locus YOR106W, strain vam3, stronger effect = lower value",0.97
same,normalized growth,"S. cerevisiae deletion strains, locus YOR136W, strain idh2, stronger effect = lower value",0.98
same,normalized growth,"S. cerevisiae deletion strains, locus YOR144C, strain elg1, stronger effect = lower value",0.991
same,normalized growth,"S. cerevisiae deletion strains, locus YOR184W, strain ser1, stronger effect = lower value",0.911
same,normalized growth,"S. cerevisiae deletion strains, locus YOR231W, strain MKK1, stronger effect = lower value",1.04
same,normalized growth,"S. cerevisiae deletion strains, locus YOR265W, strain rbl2, stronger effect = lower value",0.991
same,normalized growth,"S. cerevisiae deletion strains, locus YOR270C, strain vph1, stronger effect = lower value",0.967
same,normalized growth,"S. cerevisiae deletion strains, locus YOR290C, strain snf2, stronger effect = lower value",0.991
same,normalized growth,"S. cerevisiae deletion strains, locus YOR316C, strain cot1, stronger effect = lower value",1
same,normalized growth,"S. cerevisiae deletion strains, locus YPL051W, strain arl3, stronger effect = lower value",1.01
same,normalized growth,"S. cerevisiae deletion strains, locus YPL055C, strain LGE1, stronger effect = lower value",0.99
same,normalized growth,"S. cerevisiae deletion strains, locus YPL078C, strain atp4, stronger effect = lower value",1
same,normalized growth,"S. cerevisiae deletion strains, locus YPL106C, strain sse1, stronger effect = lower value",1
same,normalized growth,"S. cerevisiae deletion strains, locus YPL240C, strain hsp82, stronger effect = lower value",1
same,normalized growth,"S. cerevisiae deletion strains, locus YPL241C, strain CIN2, stronger effect = lower value",1.01
same,normalized growth,"S. cerevisiae deletion strains, locus YPL256C, strain CLN2, stronger effect = lower value",1.04
same,normalized growth,"S. cerevisiae deletion strains, locus YPR119W, strain clb2, stronger effect = lower value",0.987
same,normalized growth,"S. cerevisiae deletion strains, locus YPR141C, strain kar3, stronger effect = lower value",0.982
same,normalized growth,"S. cerevisiae deletion strains, locus YPR163C, strain tif3, stronger effect = lower value",0.981
same,normalized growth,"S. cerevisiae deletion strains, locus YPR167C, strain met16, stronger effect = lower value",0.977
same,normalized growth,"S. cerevisiae deletion strains, strain wtn01, stronger effect = lower value",0.983
same,normalized growth,"S. cerevisiae strains, strain wild type, stronger effect = lower value",1.01
